Drawing on PubChem BioAssay AID709 (SRMLSC, 2007), this text covers fluorescence fold increase for 63 compounds.

Screen size: about 65,000 compounds; about 3,600 (5.5%) were called active. The sample holds actives, similar compounds and a random draw of the others, so the mix is not that of the screen. A number with no mark means an inactive call.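 Rule for the calls: active = at 10 µM, mean starting fluorescence two-fold or more over control wells; inactive = the rest.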

The assay in a line: intrinsic fluorescence of library compounds, ex339/em460 – biochemical, MLSMR library, data from DPM-DC assay, artefact control, profiling panel (AID 709).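 Note: signal is the first read of a kinetic run.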 To be noted: compound autofluorescence, ex339/em460 nm, NADH buffer; at 10 µM; hits give high values; 1 = no-compound wells, NADH background.
For `C=CCNC(=O)CCCOc1cccc(C)c1`, the fluorescence fold increase was 1.09. As for `CN(c1ccccc1)c1ccc(/C=c2\s/c(=C(/C#N)C(=O)C(C)(C)C)n(Cc3ccco3)c2=O)cc1`, the fluorescence fold increase was 0.95. For the compound `CN1CCN(Cc2c(O)ccc3c2oc(=O)c2ccccc23)CC1`, the fluorescence fold increase is 1.15. Then `Cc1ccc(-n2ncc3c(N4CCN(c5ccc(F)cc5)CC4)ncnc32)c(C)c1`, with 1. `N/C(=N\c1nc2ccccc2o1)NC(=O)C(Cc1ccccc1)N1C(=O)c2ccccc2C1=O` (stereo not drawn): the fluorescence fold increase was 1.09. Take `Cc1ccnc(N2CCN(C(=O)CSc3nc4ccccc4nc3N3CCCCC3)CC2)c1`: the fluorescence fold increase is 1.18.

Turning to `COc1ccccc1N1CCN(Cc2ccc(OC)c3ccccc23)CC1`, the fluorescence fold increase is 1.12. The result for `CN(C(=O)C1CCOC1)c1nnc(-c2cccnc2)s1` (stereo not drawn) reads 1.03; that for `CCOC(=O)CSc1nccc(N(C)C)c1C#N`, 1.09; that for `CCOc1ccc2[nH]c(=O)c(CN(CCCO)C(C)=O)cc2c1`, 3.27 (active). For the compound `COc1ccc(C(=O)Nc2nncs2)c(OC)c1`, the fluorescence fold increase is 1.05.

Turning to `COc1ccccc1Nc1ncnc2c1oc1ccccc12`, the fluorescence fold increase was 1.7. Turning to `O=C(NCCCN1CCCCCC1)C1CC(=O)N(C2CCCC2)C1` (stereo not drawn), the fluorescence fold increase is 1.16. The result for `Cc1ccccc1NC(=O)c1ccccc1` reads 1.09; that for `CC(=O)OCc1cc2cc(C)ccc2[nH]c1=O`, 1.43.

Regarding `O=C1CC(c2cccc(Br)c2)C2=C(CCCC2=O)N1` (stereo not drawn), the fluorescence fold increase is 2.04 (active).

`Cc1cccc(OCc2nnc(SCC(=O)N3CCN(C(=O)c4ccco4)CC3)n2C)c1C`: the fluorescence fold increase was 1.11. Then `CC1Oc2ccccc2N(Cc2cccnc2)C1=O` (stereo not drawn), with 1.14; and `COCCNC(=O)COc1ccc(C)c(C)c1`, with 1.07; and `CCOc1ccccc1N(CC(=O)Nc1ccccc1C(=O)OC)S(C)(=O)=O`, with 1.11. Then `COc1cc(OC)cc(C(=O)Nc2ccc(-c3nc4ccccc4o3)c(O)c2)c1`, with 2.11 (active); and `CC(C)CC(=O)N=C1SC2CS(=O)(=O)CC2N1CCc1ccccc1` (stereo not drawn), with 1.1; and `O=C(C1CCN(S(=O)(=O)Cc2ccccc2)CC1)N1CCCc2ccccc21`, with 1.08. Then `CCc1ccc(NC(=O)CSc2nnc(-c3cnccn3)n2Cc2ccco2)cc1`, with 1.06; and `Cc1cc(=O)n(C)c(=O)n1CCCNc1ccccc1`, with 1.05; and `CC1(C)Cc2c(C#N)c(SCc3nc4ccccc4[nH]3)nc(N3CCOCC3)c2CO1`, with 1.39. For `O=C(NCc1cccs1)c1ccc2c(c1)ncn2C1CCCC1`, the fluorescence fold increase was 1.03. Then `CCCc1cc(=O)oc2c(C)c(O)c(CN3CCCCC3)cc12`, with 2.34 (active).

In the case of `C=CCNC(=O)c1ccc(C)c(Br)c1`, the fluorescence fold increase is 1.08. In the case of `Fc1cc(F)c2nc(N3CCOCC3)sc2c1`, the fluorescence fold increase is 1.07. Turning to `COc1ccc(OC)c(C(=O)c2coc3ccc(O)c(CN4CCOCC4)c23)c1`, the fluorescence fold increase was 1.03. Then `Cc1ccc2oc(=O)c3cnn(CC(=O)N4CCN(c5ccccn5)CC4)c3c2c1`, with 1.1; and `COc1ccc(CN2CC(C(=O)NCCN3CCN(c4ccccc4F)CC3)CC2=O)cc1` (stereo not drawn), with 1.08. For `Nc1ccc(-c2nnc(-c3ccc(-c4ccccc4)cc3)o2)cc1`, the fluorescence fold increase was 3.89 (active).

In the case of `C/C(=C\c1ccco1)C1Nc2cccc3cccc(c23)N1`, the fluorescence fold increase was 1.19. Regarding `CCOc1ccc(-n2c(SC(C)C(=O)OC)nc3c(c2=O)SCC3)cc1` (stereo not drawn), the fluorescence fold increase is 1.06. On to `O=c1cc(-c2ccccc2)nc(N2CCCCC2)[nH]1`, for which the fluorescence fold increase is 1.26. `CC(C)C(=O)N1CCN(c2nc(-c3ccccc3)c3c(c2C#N)CC(C)(C)OC3)CC1`: the fluorescence fold increase was 2.34 (active).

Turning to `CCOC(=O)c1cc2n(c1N)-c1ccccc1C2=O`, the fluorescence fold increase was 1.16. Take `CCOC(=O)N1CCN(C(=O)c2nn(-c3ccc(C)cc3)c(=O)c3c2c2ccccc2n3C)CC1`: the fluorescence fold increase is 2.21 (active). In the case of `O=C(CCc1ccccc1)Nc1cccc(-c2nnc(-c3ccco3)o2)c1`, the fluorescence fold increase is 1.31. Then `CCOC(=O)c1oc2ccccc2c1NC(=O)c1cccs1`, with 1.25; and `CC(=O)c1cc(C#N)c(SCC(=O)C(C)(C)C)nc1C`, with 1.08. The result for `COC(=O)COc1ccc(S(=O)(=O)Nc2ccc(NC(C)=O)cc2)cc1` reads 1.1. In the case of `COc1ccc2nc(NC3=NCN(CC4CCCO4)CN3)nc(C)c2c1` (stereo not drawn), the fluorescence fold increase was 1.66.

For the compound `Cc1ccc2c(c1)sc1ncc(NC(=O)c3ccccc3)c(=O)n12`, the fluorescence fold increase is 2.43 (active). With `COc1ccc(-c2cn3ccsc3n2)cc1`, the fluorescence fold increase was 1.08. Regarding `OC1CN=C2Sc3ccccc3N2C1` (stereo not drawn), the fluorescence fold increase was 1.06.

As for `CCCn1c(=NC(C)=O)c(C(=O)OCC)cc2c(=O)n3ccccc3nc21`, the fluorescence fold increase was 3.86 (active).

In the case of `Cc1nc(SC(C)C)[nH]c(=O)c1Cc1ccccc1`, the fluorescence fold increase was 1.11. Then `CCOc1cc(-c2nc3cc(C)ccn3c2NCC2CCCO2)ccc1O` (stereo not drawn), with 3.63 (active); and `Cc1ccc2[nH]c3c(c2c1)CN(C(=O)CN1CCN(c2ccccc2)CC1)CC3`, with 1.21. With `C=CCn1c(C(C)NC(=O)CC)nc2ccccc21` (stereo not drawn), the fluorescence fold increase was 1.1.

With `C=CCn1c(=S)[nH]c2nc3c(cc2c1=O)COC(C)(C)C3`, the fluorescence fold increase is 1.03. Regarding `CCOC(=O)c1ccc(CS(=O)c2ccc(Cl)cc2)o1` (stereo not drawn), the fluorescence fold increase is 1.02. In the case of `Cc1cc(C)n2nc(C(=O)Oc3ccc4c(c3)OCO4)nc2n1`, the fluorescence fold increase is 1.15. As to `O=C(CSc1nnc(Cc2ccccc2)n1-c1ccccc1)N1CCOCC1`, the fluorescence fold increase was 1.04. For the compound `CC1(C)CC(=O)NC=C(c2ccccc2)C1`, the fluorescence fold increase was 1.06.

With `Cc1ccc(-c2c3c(=O)n(C)c(=O)n(C)c3cn2-n2cnnc2)cc1`, the fluorescence fold increase is 1.07. As to `O=C(c1cc(-c2cccs2)on1)N1CCCCC1`, the fluorescence fold increase is 1.16.

Take `Cc1ccc2nc(-c3ccc(SCC(=O)Nc4cc(C)on4)nc3)[nH]c2c1`: the fluorescence fold increase is 3.38 (active). Regarding `NC(=NC(=O)c1ccccc1)C1=C(O)CCC1=O`, the fluorescence fold increase was 1.14. On to `CCCOC(=O)Nc1sc2c(c1C(=O)OCC)CCC2`, for which the fluorescence fold increase is 1.1.
